Reference: PubChem BioAssay (NCATS)
Records with an inconclusive call do not appear. The source made the active and inactive calls. Unless noted, the call rests on the fitted dose curve; in most records, active means well fitted curve in the direction sought with a large enough effect; inconclusive means small, poorly fitted or top-dose-only effect, or another doubt; inactive means no such curve, though single readings can be large; an effect the other way counts as inactive or inconclusive.

What was measured:
NIH3T3 = test: qHTS assay to identify novel small-molecules to repurpose for Merkel cell carcinoma treatment (AID 1296009); conditions: MCC and control cell lines, CellTiter-Glo viability, 72 h; at 44.8 µM (top of the series) unless noted; further: nearly all actives have a fitted effect of over 60% in size; on activity change, negative = cytotoxicity: on the % scale 0 is the no-effect control and ±100 the full control effect
Outline: (§1)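 After compound transfer in DMSO, plates were kept 72 hr at 37 degree celsius. Luminescent ATP signal from CellTiter-Glo served as viability measure, normalized against DMSO and no-cell controls.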

UISO = test: as above; conditions: MCC and control cell lines, CellTiter-Glo viability, 72 h; series mostly up to 46 µM
Outline: as §1

WaGa = test: as above; conditions: MCC and control cell lines, CellTiter-Glo viability, 72 h; series mostly up to 46 µM
Outline: as §1

C33A = test: Primary qHTS to identify gynecologic anti-cancer compounds using libraries of approved drugs and bioactive compounds (AID 1345084); conditions: Gynecologic cancer cell panel viability, ATPlite luminescence, 48 h; series mostly up to 57.5 µM; further: on the % scale 0 is the no-effect control and ±100 the full control effect; nearly all actives have a fitted effect of over 55% in size
Outline: (§2)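 Luminescence from the ATPlite ATP-monitoring reagent indicates viable cell number; lower signal means cytotoxicity. Cells received compound 16 h after seeding and were exposed for 48 h across five concentrations.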

CAOV3 = test: as above; conditions: Gynecologic cancer cell panel viability, ATPlite luminescence, 48 h; series mostly up to 57.5 µM
Outline: as §2

CASKI = test: as above; conditions: Gynecologic cancer cell panel viability, ATPlite luminescence, 48 h; series mostly up to 57.5 µM
Outline: as §2

Es-2 = test: as above; conditions: Gynecologic cancer cell panel viability, ATPlite luminescence, 48 h; series mostly up to 57.5 µM
Outline: as §2

HeLa = test: as above; conditions: Gynecologic cancer cell panel viability, ATPlite luminescence, 48 h; series mostly up to 57.5 µM
Outline: as §2

Hek293T = test: as above; conditions: Gynecologic cancer cell panel viability, ATPlite luminescence, 48 h, control line for the selectivity index; series mostly up to 57.5 µM
Outline: as §2

JEG-3 = test: as above; conditions: Gynecologic cancer cell panel viability, ATPlite luminescence, 48 h; series mostly up to 57.5 µM
Outline: as §2

OV90 = test: as above; conditions: Gynecologic cancer cell panel viability, ATPlite luminescence, 48 h; series mostly up to 57.5 µM
Outline: as §2

PA-1 = test: as above; conditions: Gynecologic cancer cell panel viability, ATPlite luminescence, 48 h; series mostly up to 57.5 µM
Outline: as §2

SKOV3 = test: as above; conditions: Gynecologic cancer cell panel viability, ATPlite luminescence, 48 h; series mostly up to 57.5 µM
Outline: as §2

Tov-21-G = test: as above; conditions: Gynecologic cancer cell panel viability, ATPlite luminescence, 48 h; series mostly up to 57.5 µM
Outline: as §2

Tov112D = test: as above; conditions: Gynecologic cancer cell panel viability, ATPlite luminescence, 48 h; series mostly up to 57.5 µM
Outline: as §2

[1] = Drug repurposing screens with cells derived from glioblastoma tumor samples (AID 1345199); conditions: GBM patient neurospheres viability, ATP luminescence, 48 h; further: on the % scale 0 is the no-effect control and ±100 the full control effect; nearly all actives have a fitted effect of over 40% in size
Outline: (§3)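 Four patient lines of CD133+ GBM neurospheres were screened at several concentrations; hits were retested in those lines plus three slower-growing GBM lines, using 48-hour treatment and ATP-based viability.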

astro = test: as above; conditions: viability, ATP luminescence, 48 h; series mostly up to 45.9 µM
Outline: as §3

[2] = biological target: Nuclear receptor subfamily 1 group I member 2 (Rattus norvegicus) (UniProt Q9R1A7); test: qHTS assay for small molecule activators of the rat pregnane X receptor (rPXR) signaling pathway (AID 651751; call rule not given here; further: 0% is about no effect); conditions: rPXR reporter cells, luciferase (One-Glo), 24 h
[3] = qHTS assay for small molecule activators of the human pregnane X receptor (PXR) signaling pathway (AID 720659; call rule not given here; further: 0% is about no effect)
[4] = at 45.9 µM (top of the series), tumour line B
[5] = at 45.9 µM (top of the series), tumour line D
[6] = at 46 µM (top of the series), tumour line A
[7] = at 46.1 µM (top of the series), tumour line C
[8] = at 20 µM (top of the series), tumour line C
[9] = at 21.2 µM (top of the series), tumour line B
[10] = at 21.2 µM (top of the series), tumour line D

Sequence of Nuclear receptor subfamily 1 group I member 2 (Rattus norvegicus) (Q9R1A7 whole entry, looked up): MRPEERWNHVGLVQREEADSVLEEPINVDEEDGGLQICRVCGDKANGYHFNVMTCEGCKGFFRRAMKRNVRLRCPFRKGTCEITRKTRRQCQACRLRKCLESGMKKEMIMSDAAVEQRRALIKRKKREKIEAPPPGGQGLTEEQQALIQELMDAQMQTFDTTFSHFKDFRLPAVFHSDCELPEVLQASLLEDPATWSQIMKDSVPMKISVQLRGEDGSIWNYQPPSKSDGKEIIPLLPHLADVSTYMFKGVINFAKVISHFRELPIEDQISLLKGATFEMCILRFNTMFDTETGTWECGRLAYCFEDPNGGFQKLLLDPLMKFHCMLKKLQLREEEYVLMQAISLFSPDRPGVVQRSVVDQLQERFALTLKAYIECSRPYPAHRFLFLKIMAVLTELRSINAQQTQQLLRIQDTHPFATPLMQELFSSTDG

CCCCCC(N)=O
inactive: outcome (NIH3T3) | outcome (UISO) | outcome (WaGa) | outcome (C33A) | outcome (CAOV3) | outcome (CASKI) | outcome (Es-2) | outcome (HeLa) | outcome (Hek293T) | outcome (JEG-3) | Potency (OV90) | outcome (PA-1) | outcome (SKOV3) | outcome (Tov-21-G) | outcome (Tov112D) | activity, negative = cell killing [1, 4] -6.65% | activity, negative = cell killing [1, 5] -23.8% | activity, negative = cell killing [1, 6] -18.7% | activity, negative = cell killing [1, 7] -14.8% | outcome (astro) | max response [2] 8.83% | outcome [3]

CC(C)c1cc2c(cc1S(=O)(=O)O)[C@@]1(C)CCC[C@@](C)(C(=O)O)[C@@H]1CC2
inactive: outcome (NIH3T3) | outcome (UISO) | outcome (WaGa) | outcome (C33A) | outcome (CAOV3) | outcome (CASKI) | outcome (Es-2) | outcome (HeLa) | outcome (Hek293T) | outcome (JEG-3) | Potency (OV90) | outcome (PA-1) | outcome (SKOV3) | outcome (Tov-21-G) | outcome (Tov112D) | activity, negative = cell killing [1, 4] -17.5% | activity, negative = cell killing [1, 5] -7.28% | activity, negative = cell killing [1, 6] -18.1% | activity, negative = cell killing [1, 7] -15.9%

CCOC(N)=O
inactive: outcome (NIH3T3) | outcome (UISO) | outcome (WaGa) | outcome (C33A) | outcome (CAOV3) | outcome (CASKI) | outcome (Es-2) | outcome (HeLa) | outcome (Hek293T) | outcome (JEG-3) | Potency (OV90) | outcome (PA-1) | outcome (SKOV3) | outcome (Tov-21-G) | outcome (Tov112D) | activity, negative = cell killing [1, 4] -14.9% | activity, negative = cell killing [1, 5] 19.2% | activity, negative = cell killing [1, 6] -11.2% | activity, negative = cell killing [1, 7] -16.1% | outcome (astro)

CC1(C)[C@@H](OC(=O)CCC(=O)O)CC[C@]2(C)[C@H]3C(=O)C=C4[C@@H]5C[C@@](C)(C(=O)O)CC[C@]5(C)CC[C@@]4(C)[C@]3(C)CC[C@@H]12
inactive: outcome (NIH3T3) | outcome (UISO) | outcome (WaGa) | outcome (C33A) | outcome (CAOV3) | outcome (CASKI) | outcome (Es-2) | outcome (HeLa) | outcome (Hek293T) | outcome (JEG-3) | Potency (OV90) | outcome (PA-1) | outcome (SKOV3) | outcome (Tov-21-G) | outcome (Tov112D) | activity, negative = cell killing [1, 8] -5.99% | activity, negative = cell killing [1, 9] -8.6% | activity, negative = cell killing [1, 10] -19.2% | activity, negative = cell killing ([1]; at 21.3 µM (top of the series), tumour line A) -22.2% | outcome (astro)

FC(F)(F)C(Cl)Br (centres undefined)
inactive: outcome (NIH3T3) | outcome (UISO) | outcome (WaGa) | outcome (C33A) | outcome (CAOV3) | outcome (CASKI) | outcome (Es-2) | outcome (HeLa) | outcome (Hek293T) | outcome (JEG-3) | Potency (OV90) | outcome (PA-1) | outcome (SKOV3) | outcome (Tov-21-G) | outcome (Tov112D) | activity, negative = cell killing [1, 4] -5.12% | activity, negative = cell killing [1, 5] -3.03% | activity, negative = cell killing [1, 6] -22.4% | activity, negative = cell killing [1, 7] -0.139% | outcome (astro) | max response [2] 3.38% | outcome [3]

N[C@@H](Cc1ccc(O)cc1)C(=O)O
inactive: outcome (NIH3T3) inactive [at 9.27 µM] | activity change, negative = cytotoxicity (UISO) 19.3% [at 9.22 µM] | activity change, negative = cytotoxicity (WaGa) -2.96% [at 9.22 µM] | activity change, negative = cytotoxicity (C33A) 3.53% [at 11.6 µM] | activity change, negative = cytotoxicity (CAOV3) -13.2% [at 11.6 µM] | activity change, negative = cytotoxicity (CASKI) 0.958% [at 11.6 µM] | activity change, negative = cytotoxicity (Es-2) -4.06% [at 11.6 µM] | activity change, negative = cytotoxicity (HeLa) 11.2% [at 11.6 µM] | activity change, negative = cytotoxicity (Hek293T) 11.5% [at 11.6 µM] | activity change, negative = cytotoxicity (JEG-3) 4.09% [at 11.6 µM] | activity change, negative = cytotoxicity (OV90) 9.24% [at 11.6 µM] | activity change, negative = cytotoxicity (PA-1) 1.05% [at 11.6 µM] | activity change, negative = cytotoxicity (SKOV3) -0.073% [at 11.6 µM] | activity change, negative = cytotoxicity (Tov-21-G) 5.15% [at 11.6 µM] | activity change, negative = cytotoxicity (Tov112D) 8.21% [at 11.6 µM] | activity, negative = cell killing [1, 4] -2.51% | activity, negative = cell killing [1, 5] -14.6% | activity, negative = cell killing [1, 6] -11% | activity, negative = cell killing [1, 7] 37.9% | outcome (astro)

CCN[C@H]1CN(CCCOC)S(=O)(=O)c2sc(S(N)(=O)=O)cc21
inactive: outcome (NIH3T3) | outcome (UISO) | outcome (WaGa) | outcome (C33A) | outcome (CAOV3) | outcome (CASKI) | outcome (Es-2) | outcome (HeLa) | outcome (Hek293T) | outcome (JEG-3) | Potency (OV90) | outcome (SKOV3) | outcome (Tov-21-G) | outcome (Tov112D) | activity, negative = cell killing [1, 8] -0.607% | activity, negative = cell killing [1, 9] -9.2% | activity, negative = cell killing [1, 10] 8.52% | outcome (astro)

CC(=O)N1C[C@H](O)C[C@H]1C(=O)O
inactive: outcome (NIH3T3) | outcome (UISO) | outcome (WaGa) | outcome (C33A) | outcome (CAOV3) | outcome (CASKI) | outcome (Es-2) | outcome (HeLa) | outcome (Hek293T) | outcome (JEG-3) | Potency (OV90) | outcome (PA-1) | outcome (Tov-21-G) | outcome (Tov112D) | activity, negative = cell killing [1, 4] -12.7% | activity, negative = cell killing [1, 5] 12.1% | activity, negative = cell killing [1, 6] -19.6% | activity, negative = cell killing [1, 7] -5.75% | outcome (astro)

c1ccc2[nH]ccc2c1
inactive: outcome (NIH3T3) | outcome (UISO) | outcome (WaGa) | outcome (C33A) | outcome (CAOV3) | outcome (CASKI) | outcome (Es-2) | outcome (HeLa) | outcome (Hek293T) | outcome (JEG-3) | Potency (OV90) | outcome (PA-1) | outcome (SKOV3) | outcome (Tov-21-G) | outcome (Tov112D) | activity, negative = cell killing [1, 4] -8.88% | activity, negative = cell killing [1, 6] -21.8% | activity, negative = cell killing [1, 7] 0.178% | outcome (astro)

Cc1ncc(CO)c(CN)c1O
inactive: outcome (NIH3T3) | outcome (UISO) | outcome (WaGa) | outcome (C33A) | outcome (CAOV3) | outcome (CASKI) | outcome (Es-2) | outcome (HeLa) | outcome (Hek293T) | outcome (Tov-21-G) | outcome (Tov112D) | activity, negative = cell killing [1, 4] 0.478% | activity, negative = cell killing [1, 5] 6.58% | activity, negative = cell killing [1, 6] -23.9% | activity, negative = cell killing [1, 7] -87% | outcome (astro)

CC(=O)N(CC(O)CO)c1c(I)c(C(=O)NCC(O)CO)c(I)c(C(=O)NCC(O)CO)c1I (centres undefined)
inactive: outcome (NIH3T3) | outcome (UISO) | outcome (WaGa) | outcome (C33A) | outcome (CASKI) | outcome (Es-2) | outcome (HeLa) | outcome (Hek293T) | outcome (JEG-3) | Potency (OV90) | outcome (PA-1) | outcome (SKOV3) | outcome (Tov-21-G) | outcome (Tov112D) | activity, negative = cell killing [1, 4] -2.73% | activity, negative = cell killing [1, 5] -8.17% | activity, negative = cell killing [1, 6] -31.6% | activity, negative = cell killing [1, 7] -23.8% | outcome (astro)
